Laboratory results from PubChem BioAssay (Tox21).
Records with an inconclusive call do not appear. Active and inactive are the calls of the source. Unless noted, calls come from the whole dose curve; as a rule, active = well fitted curve in the direction sought with a large enough effect in the repeat runs; inconclusive = weak or mixed curves; inactive = no such curve, though single readings can be large; an effect the other way counts as inactive or inconclusive.

Assays:
[1] = qHTS assay for small molecule agonists of the p53 signaling pathway (AID 651631; calls by dose curve; note: nearly all actives have a fitted effect of over 15% in size)
Procedure, shortened: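 p53RE-bla HCT-116 cells; compounds 16 h, 37 °C; LiveBLAzer B/G FRET substrate 2 h RT; fluorescence intensity read-out, qHTS format.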

[2] = qHTS assay for small molecules that induce genotoxicity in human embryonic kidney cells expressing luciferase-tagged ATAD5 (AID 651632); note: nearly all actives have a fitted effect of over 15% in size
Procedure, shortened: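 Test compounds were delivered by pin tool onto HEK293T reporter cells (2,000/well) expressing ATAD5 fused to luciferase. After 16 hr at 37C, 5% CO2, Amplite was added for 30 min at room temperature and luminescence was measured.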

[3] = qHTS assay for small molecule agonists of the p53 signaling pathway - cell viability (AID 651633; calls by dose curve;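 note: p53RE-bla HCT reporter cells with a stable beta-lactamase p53 reporter; series mostly up to about 83 µM; nearly all actives have a fitted effect of over 30% in size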)
Procedure, shortened: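 p53RE-bla cells, seeded at 4,000 per well and rested 5 h at 37 C/5% CO2, received compounds in DMSO for 16 h at 37 C. CellTiter-Glo was then added, and luminescence was read after 30 min at room temperature to gauge cytotoxicity.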

[4] = qHTS assay for small molecules that induce genotoxicity in human embryonic kidney cells expressing luciferase-tagged ATAD5 - cell viability (AID 651634; calls by dose curve; note: nearly all actives have a fitted effect of over 25% in size)
Procedure, shortened: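 Quantitative high-throughput format. HEK293T cells expressing ATAD5 fused to luciferase were plated at 2,000 cells/well and treated 15.5 hr with compound versus DMSO. Viability was determined by fluorescent live-cell protease substrate, 30 min at 37C.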

[5] = qHTS assay for small molecule disruptors of the mitochondrial membrane potential - cell viability (AID 720634; calls by dose curve;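 note: human HepG2 liver cancer cells; series mostly up to about 83 µM; nearly all actives have a fitted effect of over 20% in size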)
Procedure, shortened: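 Same-well counter-screen: following the MMP dye addition, CellTiter-Glo was added to 1 hr compound-treated HepG2 cells and luminescence read after 30 min at room temperature.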

[6] = qHTS assay for small molecule disruptors of the mitochondrial membrane potential (AID 720635)
Procedure, shortened: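 HepG2 cells (2,000/well) attached overnight at 37C, then took compound for 1 hr at 37C, 5% CO2. Mito-MPS dye was added for 30 min; fluorescence was read at 490/535 nm (monomers) and 540/590 nm (aggregates).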

[7] = qHTS assay to test for compound auto fluorescence at 590 nm (red) in HepG2 cells (AID 720674)
Procedure, shortened: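 Rose Bengal sodium served as the red fluorophore standard. HepG2 monolayers (overnight attachment, MEM with 10% FBS) were exposed to test compounds for 1 hr at 37 C and read at Ex 540/Em 590 nm.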

[8] = qHTS assay to test for compound auto fluorescence at 535 nm (green) in HepG2 cells (AID 720675)
[9] = qHTS assay to test for compound auto fluorescence at 460 nm (blue) in HEK293 cells (AID 720678)
Procedure, shortened: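 HEK293, 2,000 cells/well, 10% dialyzed FBS; attach 4-5 hr 37C; pin compound or DMSO; o/n 37C/5% CO2; fluorescence 405/460 nm; triamterene-equivalent units.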

[10] = qHTS assay to test for compound auto fluorescence at 590 nm (red) in HEK293 cells (AID 720679)
Procedure, shortened: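 Intensity at 540nm excitation and 590nm emission is reported as Rose Bengal sodium-equivalent autofluorescence. Measurements followed overnight exposure (37C, 5% CO2) of HEK293 cells, 2,000 per well, to 23 nL compound.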

[11] = qHTS assay to test for compound auto fluorescence at 535 nm (green) in HEK293 cells (AID 720680)
[12] = qHTS assay to test for compound auto fluorescence at 460 nm (blue) in HEK293 cell free culture (AID 720681)
Procedure, shortened: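 Test compounds were pinned into cell-free culture medium (DMEM with 10% FBS) and fluorescence was read directly at Ex/Em 405/460 nm. Signals were expressed as fluorescence equivalents of triamterene, with DMSO vehicle as control.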

[13] = qHTS assay to test for compound auto fluorescence at 535 nm (green) in HEK293 cell free culture (AID 720682)
Procedure, shortened: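 Cell-free medium (DMEM, 10% FBS) receives compound or DMSO by pintool. Plate read directly at Ex 485/Em 535 nm. Signal converted to fluorescein equivalency.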

[14] = qHTS assay to test for compound auto fluorescence at 590 nm (red) in HEK293 cell free culture (AID 720683)
Procedure, shortened: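 Tox21 10K library compounds were pinned into cell-free DMEM with 10% FBS and fluorescence was read at excitation 540 nm. Activity is expressed as Rose Bengal sodium equivalency.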

[15] = qHTS assay to test for compound auto fluorescence at 590 nm (red) in HepG2 cell free culture (AID 720684)
Procedure, shortened: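 Ex 540 / Em 590 nm read of compound in cell-free MEM (10% FBS). Rose Bengal sodium reference.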

[16] = qHTS assay to test for compound auto fluorescence at 460 nm (blue) in HepG2 cell free culture (AID 720685)
Procedure, shortened: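 Cell-free plates of MEM plus 10% FBS received 23 nL compound or DMSO vehicle; blue-channel (405/460 nm) intensity scored against triamterene as reference fluorophore.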

[17] = qHTS assay to test for compound auto fluorescence at 535 nm (green) in HepG2 cell free culture (AID 720686)
[18] = qHTS assay to test for compound auto fluorescence at 460 nm (blue) in HepG2 cells (AID 720687)
Procedure, shortened: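 Cells (2,000/well in MEM with 10% FBS) attached overnight at 37 C, then were exposed to compound or DMSO for 1 hr at 37 C, 5% CO2. Fluorescence read at Ex/Em 405/460 nm, expressed as triamterene-equivalent signal.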

[19] = biological target: Glucocorticoid receptor (Homo sapiens) (UniProt P04150); experiment: qHTS assay to identify small molecule agonists of the glucocorticoid receptor (GR) signaling pathway (AID 720691; active = well fitted activation curve with a large enough effect in the signal ratio in the repeat runs, not every such curve was filed as active; the % refers to the signal ratio)
Sequence of Glucocorticoid receptor (Homo sapiens) (P04150 whole entry, looked up): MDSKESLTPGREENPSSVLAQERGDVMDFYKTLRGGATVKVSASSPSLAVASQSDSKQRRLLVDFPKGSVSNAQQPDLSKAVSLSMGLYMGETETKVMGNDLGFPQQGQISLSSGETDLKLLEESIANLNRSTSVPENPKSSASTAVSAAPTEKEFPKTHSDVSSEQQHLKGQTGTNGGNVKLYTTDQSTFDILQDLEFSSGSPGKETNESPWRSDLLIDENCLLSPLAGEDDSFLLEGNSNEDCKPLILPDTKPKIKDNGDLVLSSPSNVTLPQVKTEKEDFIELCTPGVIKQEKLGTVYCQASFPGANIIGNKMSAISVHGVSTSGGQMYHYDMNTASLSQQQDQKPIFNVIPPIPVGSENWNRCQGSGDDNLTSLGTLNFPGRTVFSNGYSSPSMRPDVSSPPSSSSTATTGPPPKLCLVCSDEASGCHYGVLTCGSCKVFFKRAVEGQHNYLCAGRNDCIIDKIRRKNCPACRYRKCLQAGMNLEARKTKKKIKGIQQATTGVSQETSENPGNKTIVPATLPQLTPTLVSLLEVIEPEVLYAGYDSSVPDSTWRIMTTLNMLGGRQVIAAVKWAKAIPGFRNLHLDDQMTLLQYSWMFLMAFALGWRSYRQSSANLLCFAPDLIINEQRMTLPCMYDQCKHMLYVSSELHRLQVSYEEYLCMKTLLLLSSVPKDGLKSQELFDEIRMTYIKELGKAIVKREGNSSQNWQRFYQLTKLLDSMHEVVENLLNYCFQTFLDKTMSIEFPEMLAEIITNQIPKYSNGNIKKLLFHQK
Procedure, shortened: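 A HeLa cervical cancer line expressing GR and a glucocorticoid response element-driven beta-lactamase gene is treated with compounds for 18 h; LiveBLAzer B/G FRET substrate is then applied and fluorescence read.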

[20] = biological target: Glucocorticoid receptor (Homo sapiens) (UniProt P04150); experiment: qHTS assay to identify small molecule antagonists of the glucocorticoid receptor (GR) signaling pathway (AID 720692; active = well fitted inhibition curve with a large enough effect in the signal ratio in the repeat runs, not every such curve was filed as active; the % refers to the signal ratio)
Procedure, shortened: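 GRE-bla HeLa line, dex-stimulated (5 nM final). Compound exposure 18 h, 37 C. Beta-lactamase FRET read after 2 h RT substrate.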

[21] = qHTS assay for identifying genotoxic compounds that show differential cytotoxicity against isogenic chicken DT40 cell lines with known DNA damage response pathways - wild type cell line (AID 743012); note: nearly all actives have a fitted effect of over 60% in size
Procedure, shortened: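 300 wt DT40 cells/well; cpd (DMSO) pintool-transferred after ~0.5 h at 37 C/5% CO2; 40 h incubation; CellTiter-Glo added, 30 min RT; luminescence read.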

[22] = qHTS assay for identifying genotoxic compounds that show differential cytotoxicity against isogenic chicken DT40 cell lines with known DNA damage response pathways - Rev3 mutant cell line (AID 743014); note: nearly all actives have a fitted effect of over 55% in size
[23] = qHTS assay for identifying genotoxic compounds that show differential cytotoxicity against isogenic chicken DT40 cell lines with known DNA damage response pathways - Rad54/Ku70 mutant cell line (AID 743015); note: nearly all actives have a fitted effect of over 60% in size
[24] = qHTS assay to identify small molecule antagonists of the androgen receptor (AR) signaling pathway - cell viability counter screen (AID 743033; note: nearly all actives have a fitted effect of over 45% in size)
[25] = biological target: Androgen receptor (Homo sapiens) (UniProt P10275); experiment: qHTS assay to identify small molecule antagonists of the androgen receptor (AR) signaling pathway (AID 743035; active = well fitted inhibition curve with a large enough effect in the signal ratio in the repeat runs, not every such curve was filed as active; the % refers to the signal ratio)
Sequence of Androgen receptor (Homo sapiens) (P10275 whole entry, looked up): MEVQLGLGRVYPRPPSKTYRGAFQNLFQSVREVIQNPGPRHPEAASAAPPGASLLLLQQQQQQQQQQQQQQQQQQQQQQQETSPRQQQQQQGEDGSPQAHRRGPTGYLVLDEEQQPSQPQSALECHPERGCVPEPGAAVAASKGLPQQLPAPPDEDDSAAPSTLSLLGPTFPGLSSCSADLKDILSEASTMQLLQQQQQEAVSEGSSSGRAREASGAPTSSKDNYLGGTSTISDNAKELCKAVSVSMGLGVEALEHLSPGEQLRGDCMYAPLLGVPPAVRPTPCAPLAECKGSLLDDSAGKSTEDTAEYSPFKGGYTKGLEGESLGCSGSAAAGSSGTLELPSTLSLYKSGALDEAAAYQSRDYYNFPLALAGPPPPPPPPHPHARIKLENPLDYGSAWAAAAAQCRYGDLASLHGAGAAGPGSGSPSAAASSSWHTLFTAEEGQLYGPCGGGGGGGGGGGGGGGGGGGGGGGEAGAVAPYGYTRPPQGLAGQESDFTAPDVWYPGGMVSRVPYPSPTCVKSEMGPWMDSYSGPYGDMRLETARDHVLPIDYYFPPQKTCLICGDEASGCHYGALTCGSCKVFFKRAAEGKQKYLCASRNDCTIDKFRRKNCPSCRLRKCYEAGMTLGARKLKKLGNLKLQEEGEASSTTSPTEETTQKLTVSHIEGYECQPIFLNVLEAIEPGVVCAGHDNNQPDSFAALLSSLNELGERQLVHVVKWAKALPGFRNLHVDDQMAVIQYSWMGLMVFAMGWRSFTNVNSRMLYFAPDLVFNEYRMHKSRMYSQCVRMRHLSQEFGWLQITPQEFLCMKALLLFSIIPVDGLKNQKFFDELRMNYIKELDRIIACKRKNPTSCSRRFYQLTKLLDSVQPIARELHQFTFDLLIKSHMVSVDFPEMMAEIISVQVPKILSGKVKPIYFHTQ
Procedure, shortened: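 In this cell-based reporter screen, compounds were tested in concentration series against R1881-activated HEK293 cells expressing beta-lactamase under UAS control; after 16 h at 37C, FRET substrate was added and fluorescence read 2 h later.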

[26] = biological target: Androgen receptor (Homo sapiens) (UniProt P10275); experiment: qHTS assay to identify small molecule agonists of the androgen receptor (AR) signaling pathway (AID 743036; active = well fitted activation curve with a large enough effect in the signal ratio in the repeat runs, with a control signal flat, not every such curve was filed as active; the % refers to the signal ratio)
Procedure, shortened: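 AR-bla HEK293 cells, 2,000/well; 4 h preincubation 37C/5% CO2; compound (DMSO) 16 h at 37C; LiveBLAzer B/G FRET substrate 2 h RT; fluorescence intensity read-out.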

[27] = biological target: Androgen receptor (Homo sapiens) (UniProt P10275); experiment: qHTS assay to identify small molecule agonists of the androgen receptor (AR) signaling pathway using the MDA cell line (AID 743040; note: nearly all actives have a fitted effect of over 20% in size)
Procedure, shortened: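 Cell-based luciferase reporter: MDA-kb2, MMTV promoter (AR + GR response elements). 16 h compound exposure at 37C; ONE-Glo, 30 min RT, luminescence.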

[28] = qHTS assay to identify small molecule antagonists of the androgen receptor (AR) signaling pathway using the MDA cell line - cell viability counter screen (AID 743041; note: nearly all actives have a fitted effect of over 45% in size)
Procedure, shortened: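 In this qHTS counter assay, fluorescence intensity after CellTiter-Fluor addition indicated viability of MDA-kb2 AR-luc cells given compounds and R1881 for 16 h at 37C.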

[29] = biological target: Androgen receptor (Homo sapiens) (UniProt P10275); experiment: qHTS assay to identify small molecule antagonists of the androgen receptor (AR) signaling pathway using the MDA cell line (AID 743042; note: nearly all actives have a fitted effect of over 55% in size)
Procedure, shortened: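 MDA-kb2 cells (human breast carcinoma, stably carrying an MMTV-luciferase reporter responsive to AR and GR) were plated at 3,000 cells/well and preincubated 5 hr at 37C, then given compound plus R1881 agonist for 16 h. ONE-Glo luminescence was read.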

[30] = qHTS assay to identify small molecule antagonists of the thyroid receptor (TR) signaling pathway - cell viability counter screen (AID 743064); note: nearly all actives have a fitted effect of over 50% in size
Procedure, shortened: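 GH3.TRE-Luc cells, 4 h pre-plating; cpd + T3 1 nM final; 37 °C 23.5 h; CellTiter-Fluor 30 min; fluorescence read.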

[31] = qHTS assay to identify small molecule antagonists of the thyroid receptor (TR) signaling pathway (AID 743065); note: series mostly up to about 70 µM; nearly all actives have a fitted effect of over 55% in size
Procedure, shortened: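 GH3.TRE-Luc rat pituitary cells carrying two TR response elements driving luciferase were plated for 4 h, given compound plus 1 nM T3 (final), and incubated 23.5 h at 37 C. ONE-Glo luminescence measured reporter inhibition; CellTiter-Fluor fluorescence tracked cytotoxicity.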

[32] = tested on: thyroid hormone receptor (rat, GH3 cells); experiment: qHTS assay to identify small molecule agonists of the thyroid receptor (TR) signaling pathway (AID 743066; calls by dose curve)
[33] = qHTS assay to identify small molecule antagonists of the estrogen receptor alpha (ER-alpha) signaling pathway - cell viability counter screen (AID 743074; calls by dose curve;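 note: HEK293 cells carrying ER-alpha-UAS-bla reporter stimulated with 17beta-estradiol; nearly all actives have a fitted effect of over 45% in size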)
[34] = qHTS assay to identify small molecule antagonists of the estrogen receptor alpha (ER-alpha) signaling pathway using the BG1 cell line - cell viability counter screen (AID 743081);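 note: compound given together with 17beta-estradiol as the ER stimulus; series mostly up to about 70 µM; nearly all actives have a fitted effect of over 45% in size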
[35] = biological target: Aromatase (Homo sapiens) (UniProt P11511); experiment: qHTS assay to identify aromatase inhibitors (AID 743083); note: series mostly up to about 70 µM; nearly all actives have a fitted effect of over 55% in size
Sequence of Aromatase (Homo sapiens) (P11511 whole entry, looked up): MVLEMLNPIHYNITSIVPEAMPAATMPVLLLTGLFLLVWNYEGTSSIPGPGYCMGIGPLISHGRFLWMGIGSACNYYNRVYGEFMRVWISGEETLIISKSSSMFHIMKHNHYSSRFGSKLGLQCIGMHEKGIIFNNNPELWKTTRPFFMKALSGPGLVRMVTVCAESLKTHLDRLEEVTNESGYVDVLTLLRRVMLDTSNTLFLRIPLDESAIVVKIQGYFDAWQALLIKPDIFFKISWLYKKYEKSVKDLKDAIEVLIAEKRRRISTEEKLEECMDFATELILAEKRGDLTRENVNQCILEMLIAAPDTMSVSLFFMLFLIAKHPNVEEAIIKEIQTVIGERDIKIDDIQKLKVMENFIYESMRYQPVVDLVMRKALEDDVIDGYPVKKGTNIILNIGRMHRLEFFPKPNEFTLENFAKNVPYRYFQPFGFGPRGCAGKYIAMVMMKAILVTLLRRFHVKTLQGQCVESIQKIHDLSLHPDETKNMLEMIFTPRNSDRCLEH

[36] = qHTS assay to identify aromatase inhibitors - cell viability counter screen (AID 743084)
[37] = biological target: Aryl hydrocarbon receptor (Homo sapiens) (UniProt P35869); experiment: qHTS assay to identify small molecule that activate the aryl hydrocarbon receptor (AhR) signaling pathway (AID 743085);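 note: HG2L7.5c1 human HepG2 liver cells with stably integrated DRE-driven firefly reporter; series mostly up to about 70 µM; nearly all actives have a fitted effect of over 15% in size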
Sequence of Aryl hydrocarbon receptor (Homo sapiens) (P35869 whole entry, looked up): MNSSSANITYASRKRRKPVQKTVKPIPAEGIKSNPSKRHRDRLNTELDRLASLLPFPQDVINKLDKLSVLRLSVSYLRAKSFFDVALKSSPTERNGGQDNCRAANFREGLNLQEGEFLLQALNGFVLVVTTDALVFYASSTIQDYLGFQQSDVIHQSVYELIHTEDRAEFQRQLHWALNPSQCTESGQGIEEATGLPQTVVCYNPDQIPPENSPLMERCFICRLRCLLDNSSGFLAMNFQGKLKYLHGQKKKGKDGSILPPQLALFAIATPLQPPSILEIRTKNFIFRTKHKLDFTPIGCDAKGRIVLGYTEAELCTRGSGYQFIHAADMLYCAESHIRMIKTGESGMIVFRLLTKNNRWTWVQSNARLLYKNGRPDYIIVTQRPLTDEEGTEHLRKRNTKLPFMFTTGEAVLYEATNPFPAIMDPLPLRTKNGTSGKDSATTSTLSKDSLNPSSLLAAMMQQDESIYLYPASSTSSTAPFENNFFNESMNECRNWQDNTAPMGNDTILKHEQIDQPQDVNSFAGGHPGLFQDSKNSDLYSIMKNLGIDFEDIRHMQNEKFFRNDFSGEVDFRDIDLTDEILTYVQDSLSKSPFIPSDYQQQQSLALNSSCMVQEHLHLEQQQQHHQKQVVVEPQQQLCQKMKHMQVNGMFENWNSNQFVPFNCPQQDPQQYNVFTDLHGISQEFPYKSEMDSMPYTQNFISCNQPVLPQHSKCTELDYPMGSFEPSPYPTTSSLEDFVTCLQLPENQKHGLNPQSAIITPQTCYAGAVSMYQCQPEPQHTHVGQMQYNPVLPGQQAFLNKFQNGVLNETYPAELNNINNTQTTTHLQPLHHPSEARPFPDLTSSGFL
Procedure, shortened: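 Luminescence read-out: ONE-Glo reagent, 30 min at room temperature, in HG2L7.5c1 HepG2 reporter cells treated 24 h at 37C. Viability was measured beforehand by CellTiter-Fluor fluorescence after 30 min at 37C.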

[38] = qHTS assay to identify small molecule that activate the aryl hydrocarbon receptor (AhR) signaling pathway - cell viability counter screen (AID 743086)
Procedure, shortened: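 HepG2-AhR-luc (HG2L7.5c1) cells, 4000/well, were preincubated 5 h at 37C, exposed to compound in qHTS format for 24 hr at 37C, then given CellTiter-Fluor for 30 min; viability was read as fluorescence in the reporter wells.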

[39] = biological target: Peroxisome proliferator-activated receptor gamma (Homo sapiens) (UniProt P37231); experiment: qHTS assay to identify small molecule agonists of the peroxisome proliferator-activated receptor gamma (PPARg) signaling pathway (AID 743094; active = well fitted activation curve with a large enough effect in the signal ratio in the repeat runs, not every such curve was filed as active; the % refers to the signal ratio)
Sequence of Peroxisome proliferator-activated receptor gamma (Homo sapiens) (P37231 whole entry, looked up): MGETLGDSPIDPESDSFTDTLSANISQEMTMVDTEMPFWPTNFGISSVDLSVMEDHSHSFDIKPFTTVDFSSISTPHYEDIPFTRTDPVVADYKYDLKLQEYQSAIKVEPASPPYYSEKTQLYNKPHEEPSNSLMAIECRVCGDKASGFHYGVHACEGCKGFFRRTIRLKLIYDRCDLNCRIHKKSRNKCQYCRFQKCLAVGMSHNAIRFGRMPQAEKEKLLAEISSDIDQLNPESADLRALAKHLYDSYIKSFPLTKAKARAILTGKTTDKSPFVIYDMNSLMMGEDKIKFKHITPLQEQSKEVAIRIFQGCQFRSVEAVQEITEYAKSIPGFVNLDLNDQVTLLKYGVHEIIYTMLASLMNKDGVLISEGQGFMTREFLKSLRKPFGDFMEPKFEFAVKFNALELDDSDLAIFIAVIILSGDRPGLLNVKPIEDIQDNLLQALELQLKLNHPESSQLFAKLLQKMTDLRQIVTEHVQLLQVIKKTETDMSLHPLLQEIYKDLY
Procedure, shortened: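 Cell-based bla reporter, HEK293H background, PPARg-driven UAS. Pre-incubation 5 h, 37C, 5% CO2. Compound 17 h, 37C. Substrate 1 h RT; fluorescence.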

[40] = biological target: Acetylcholinesterase (Homo sapiens) (UniProt P22303); experiment: Acetylcholinesterase (AChE) small molecule antagonists: enzyme-based qHTS assay (AID 1347397; calls by dose curve; note: nearly all actives have a fitted effect of over 55% in size); details: Potency: AChE enzyme activity inhibition; outcome: AChE enzyme activity inhibition
Sequence of Acetylcholinesterase (Homo sapiens) (P22303 whole entry, looked up): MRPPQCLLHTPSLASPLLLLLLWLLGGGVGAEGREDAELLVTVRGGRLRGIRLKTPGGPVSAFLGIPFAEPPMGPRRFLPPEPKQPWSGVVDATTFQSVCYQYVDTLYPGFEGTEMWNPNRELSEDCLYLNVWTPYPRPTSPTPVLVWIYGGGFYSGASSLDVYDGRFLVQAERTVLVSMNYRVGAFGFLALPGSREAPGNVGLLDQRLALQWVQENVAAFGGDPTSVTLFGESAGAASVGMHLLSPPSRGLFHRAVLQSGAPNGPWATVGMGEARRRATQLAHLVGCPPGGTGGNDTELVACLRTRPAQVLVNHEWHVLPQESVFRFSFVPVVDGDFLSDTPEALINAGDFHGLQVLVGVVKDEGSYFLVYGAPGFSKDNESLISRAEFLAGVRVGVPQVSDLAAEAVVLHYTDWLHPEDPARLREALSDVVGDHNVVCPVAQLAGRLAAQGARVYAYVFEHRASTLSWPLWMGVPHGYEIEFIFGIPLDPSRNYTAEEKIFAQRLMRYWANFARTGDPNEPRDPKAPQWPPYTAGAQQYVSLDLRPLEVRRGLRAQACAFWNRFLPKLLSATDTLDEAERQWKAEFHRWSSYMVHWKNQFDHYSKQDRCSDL
Procedure, shortened: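 Compound or DMSO vehicle was pin-transferred onto recombinant human AChE (50 mU/mL as dispensed) and left 30 min at room temperature. Acetylthiocholine with DTNB then started the reaction, read colorimetrically 10 min later.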

[41] = biological target: Acetylcholinesterase (Homo sapiens) (UniProt P22303); experiment: Acetylcholinesterase (AChE) small molecule antagonists: fluorescence cell-based qHTS assay (AID 1347398; calls by dose curve; note: nearly all actives have a fitted effect of over 50% in size); details: Potency: AChE activity; outcome: AChE activity
Procedure, shortened: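 Using neuroblastoma SH-SY5Y cells as the enzyme source, test chemicals are preincubated 30 min at 37 C; AChE-driven acetylthiocholine cleavage is then quantified by thiocholine-dependent Thiolite Green fluorescence after 40 min at room temperature.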

[42] = biological target: Acetylcholinesterase (Homo sapiens) (UniProt P22303); experiment: Acetylcholinesterase (AChE) small molecule antagonists: enzyme-based qHTS assay with human liver microsomes (AID 1347399; calls by dose curve; note: nearly all actives have a fitted effect of over 60% in size); details: Potency: qHTS inhibition; outcome: qHTS inhibition
Procedure, shortened: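 Recombinant human AChE (50 mU/mL in the enzyme mix) and human liver microsomes (0.25 mg/mL final) were preincubated with compound and NADPH (0.25 mg/mL final) for 30 min at 37 C. Acetylthiocholine/DTNB was then added; thiocholine was read colorimetrically after 10 min at room temperature.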

Measured: Potency

O=C(O)CCCO
not listed: [40] | [41] | [42]
inactive: all other assays above

C[C@H]1C[C@@H](O)CC(C)(C)C1
inactive: [40] | [41] | [42]
